We go through 56 molecules from PubChem BioAssay AID2451 (National Center for Advancing Translational Sciences (NCATS), 2010).

In all, about 290,000 compounds went through this assay and about 2,100 (0.72%) were called active. Inconclusive results (about 4%) are left out. The full list was thinned out, with actives kept by preference. A number with no mark means an inactive call. Calls come from the whole dose curve; as a rule, active = well fitted inhibition curve with a large enough effect; inconclusive = small, poorly fitted or top-dose-only effect, or effect the other way; inactive = flat fitted curve, though single readings scatter.
% is set by controls: 0 for no effect and ±100 for the full control effect; potency is the fitted concentration of half-maximal effect.

Sequence of Fructose-bisphosphate aldolase (Giardia intestinalis (strain ATCC 50803 / WB clone C6)) (A8B2U2 whole entry, looked up): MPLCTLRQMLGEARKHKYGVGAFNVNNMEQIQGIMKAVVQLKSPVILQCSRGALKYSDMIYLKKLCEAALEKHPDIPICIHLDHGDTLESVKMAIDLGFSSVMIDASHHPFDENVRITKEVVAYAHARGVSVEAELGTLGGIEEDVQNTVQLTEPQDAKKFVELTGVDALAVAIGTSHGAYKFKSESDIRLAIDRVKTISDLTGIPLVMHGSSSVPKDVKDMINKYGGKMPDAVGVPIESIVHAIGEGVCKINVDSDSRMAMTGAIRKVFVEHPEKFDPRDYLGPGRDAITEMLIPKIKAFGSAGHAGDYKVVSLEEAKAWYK

The assay has as its target Fructose-bisphosphate aldolase (Giardia intestinalis (strain ATCC 50803 / WB clone C6)) (UniProt A8B2U2). Description: qHTS Assay for Inhibitors of Fructose-1,6-bisphosphate Aldolase from Giardia Lamblia. Note: nearly all actives have a fitted effect of over 55% in size. Conditions: purified Giardia FBPA; series mostly up to 59.6 µM; activity, negative = inhibition: at the top concentration. The source says: Assay Provider: Osnat Herzberg, University of Maryland
The objective of this project is to obtain compounds that inhibit Giardia lamblia growth. G. lamblia is a human pathogen which afflicts impoverished nations; it is the most common cause of outbreaks of diarrhea in the United States. During the course of our study of potential drug targets in Giardia, we have identified the Class II (Zn2+ functions in electrophilic catalysis) fructose-1,6-bisphosphate aldolase (FBPA) as an excellent candidate for drug targeting. FBPA is a key glycolytic pathway enzyme, essential for G. lamblia survival. The human FBPA belongs to the Class I aldolases, which have a different substrate binding site structure and a radically different catalytic mechanism (employing a lysine-Schiff base intermediate). Therefore, affinity-based or mechanism-based inhibitors of the Giardia FBPA are expected not to interfere with the catalytic function of the human FBPA.
A glyceraldehyde-3-phosphate dehydrogenase/triose phosphate isomerase/NAD/arsenate coupled assay was adapted to the 1536-well HTP format for use in the primary screen. This was done by coupling it to a diaphorase/resazurin/resorufin reaction that can be monitored by fluorescence (excitation, 544 nm; emission, 590 nm). Compounds identified in this screen will be further evaluated by coupling the glycerol-3-phosphate/triose phosphate isomerase/NADH assay to a phenazine methosulfate/tetranitroblue tetrazolium color reaction. False positives due to the dehydrogenases and diaphorase inhibition will be eliminated, and selectivity assay will triage inhibitors of mammalian triose phosphate isomerase and the Class I FBPA. G. lamblia FBPA inhibitors identified by the in vitro analyses will be examined for growth inhibition of Giardia trophozoites, and for cytotoxicity in human cells.
Step,Parameter,Value,Description
1,Enzyme reagent,2 uL,40 nM FBPA
2,Compound,23 nL,3.68 nM-57.5 uM final concentration
3,Time,10 min,RT Incubation
4,Substrate/detection Reagent,2 uL,Substrate + enzyme coupling system + AmpLite Red kit
5,Time,20 min,RT Incubation
6,Detector,525 nm/598 nm (Fluorescence),ViewLux Fluorescence Read (Read 1)
1,Medium-binding black solid-bottom Kalypsys plates. FRD or Kalypsys dispenser, 2 uL of FBPA enzyme. Bottle kept at 4C.
2,Compound Library (10 mM ,1:5 dilution). Pin-transferred for a [final] range of 3.68 nM-57.5 uM.
4,FRD or Kalypsys dispenser, 2 uL of reaction mixture. Bottle kept at 4C and covered in foil to protect from light.
6,ViewLux Protocol 1194; Excitation filter wheel A (525/20 Pol; BODIPY TMR FP), Emission filter wheel B (598/25 S; BODIPY TMR FP S).
Keywords: Fructose-bisphosphate aldolase, FBPA , Giardia lamblia , Giardia, HTS, Inhibitors
(In general: In qHTS, concentration-response curves come from the screen itself.)
On to `O=[N+]([O-])c1ccc2c(c1)Nc1nc3ccccc3nc1N2`, for which the “activity, negative = inhibition” value was 18.9%.

`O=C(Nc1ccccc1Cl)O/N=C(/c1ccccc1)c1ccccn1`: the Potency was 15.8 µM (active).

Consider `Cc1c(Cl)cccc1NC(=S)NCC(O)c1ccccc1` (stereo unspecified), for which the “activity, negative = inhibition” value was 0.0635%.

On to `CN(C)C(=O)CSc1n[nH]c(-c2ccco2)n1`, for which the Potency was 15.8 µM (active).

On to `CCc1ccc(NC(=O)N2CCc3ccccc3C2)cc1`, for which the “activity, negative = inhibition” value is 5.4%.

Turning to `CCc1nn(CCCC(=O)NCc2ccc(C)cc2)c(=O)c2cc3occc3n12`, the “activity, negative = inhibition” value is 4.23%.

Consider `CC(C)(C)c1ccc(Cn2nnc3c(=O)[nH]c(C4CCCN(C(=O)c5ccco5)C4)nc32)cc1` (stereo unspecified), for which the “activity, negative = inhibition” value was -0.49%.

Consider `Cc1nn(-c2ccccc2)c(Cl)c1/C=C/C(=O)c1ccc(O)cc1`, for which the “activity, negative = inhibition” value is 1.27%.

Take `Cc1ccc(NS(=O)(=O)c2ccc(-c3ccc(=O)[nH]n3)o2)c(C)c1`: the “activity, negative = inhibition” value was 4.34%.

On to `O=C(Cc1c[nH]c2ccccc12)OCCOC(=O)Cc1c[nH]c2ccccc12`, for which the “activity, negative = inhibition” value was -8.65%.

`O=S(=O)(Nc1ccccc1Cl)c1cccc2nsnc12`: the “activity, negative = inhibition” value is -29.6%.

As for `O=C(CSc1cccc[n+]1[O-])c1ccc(-c2ccccc2)cc1`, the Potency is 17.7 µM (active).

Consider `Cc1cc(Cl)ccc1NC(=S)NCCCN1CCCC1=O`, for which the “activity, negative = inhibition” value is 3.39%.

In the case of `COCCN(C(=S)Nc1ccccc1OC)C1CCN(C(C)C)CC1`, the Potency was 15.8 µM (active).

For `O=[N+]([O-])c1ccc(N(CCO)Cc2ccccc2)c([N+](=O)[O-])c1`, the “activity, negative = inhibition” value is 7.03%.

For the molecule `Cc1[nH]c(C)c(S(=O)(=O)N2CCC(C)CC2)c1C(=O)N1CCCC1`, the “activity, negative = inhibition” value was 0.103%.

Turning to `COc1ccc(/C=C/C(=O)NC(=S)NN2CCCCC2c2cccnc2)cc1` (stereo unspecified), the “activity, negative = inhibition” value is -11.6%.

Regarding `C=CCOc1ccccc1/C=N/NC(=O)Cc1ccccc1`, the “activity, negative = inhibition” value was 9.96%.

For the molecule `COc1ccc(C2=Nn3c(nnc3-c3ccccc3O)SC2)cc1`, the “activity, negative = inhibition” value was 5.11%.

Take `COc1ccc(C2CC(c3ccc([N+](=O)[O-])cc3)=NN2C(C)=O)cc1` (stereo unspecified): the “activity, negative = inhibition” value was 4.54%.

Turning to `Cc1cc(C)c(NC(=O)CN2CCCCCC2)c(C)c1`, the “activity, negative = inhibition” value was -2.14%.

Regarding `COc1ccc(C(=O)Nc2ccc(C3(C#N)CCCC3)cc2)cc1OC`, the “activity, negative = inhibition” value was -4.77%.

Take `Cc1cccc([C@@H]2[C@@H]3C(=O)N(C)C(=O)[C@@H]3[C@@H]3C(=O)Nc4ccccc4C(=O)N23)c1`: the “activity, negative = inhibition” value was -14.7%.

With `COc1ccc(C(=O)NC(=S)N2CCCCC2c2cccnc2)cc1OC` (stereo unspecified), the Potency was 3.55 µM (active).

Consider `CSc1ccccc1NC(=O)c1cc(Cl)sc1Cl`, for which the “activity, negative = inhibition” value is -3.44%.

With `O=C(CSc1nc2ccc([N+](=O)[O-])cc2[nH]1)c1ccc(Cl)cc1`, the “activity, negative = inhibition” value is -0.835%.

On to `Clc1cccc(CN2COc3c(cc(Cl)c4cccnc34)C2)c1`, for which the Potency was 17.7 µM (active).

Turning to `O=C(CN1CCCCCC1)Nc1c(Cl)cc(Cl)cc1Cl`, the “activity, negative = inhibition” value was 5.6%.

Turning to `Cc1cccc(C(=O)Nc2ccc(Oc3cnccn3)cc2)c1`, the “activity, negative = inhibition” value is -1.08%.

`Cc1cc2[nH]ncc2cc1NC(=S)NC(=O)c1ccccc1`: the “activity, negative = inhibition” value was -10.8%.

As to `Cc1ccc(/C=N/NC(=O)c2cc3ccccc3cc2O)o1`, the “activity, negative = inhibition” value is -19.7%.

Consider `C=CCNC(=S)NNC(=O)c1cc(Cl)ccc1OC`, for which the “activity, negative = inhibition” value was 0.21%.

Regarding `N#CC1=C(N)Oc2[nH]c(=S)[nH]c(=O)c2C12C(=O)Nc1ccccc12` (stereo unspecified), the Potency was 6.29 µM (active).

As for `Brc1ccccc1C1N=C(c2ccccc2)NO1` (stereo unspecified), the “activity, negative = inhibition” value was 6.11%.

Regarding `Cc1cccc(C(=O)NCCCN2CCCC2=O)c1`, the “activity, negative = inhibition” value is 0.332%.

Regarding `Cc1noc(C)c1CCC(=O)N1CCCC(CO)(Cc2ccccc2)C1` (stereo unspecified), the “activity, negative = inhibition” value was -4.45%.

Consider `CC(=O)c1nc2ccccc2n1Cc1ccccc1`, for which the “activity, negative = inhibition” value was -5.52%.

In the case of `Cc1cccc2c(CCN)c[nH]c12`, the “activity, negative = inhibition” value was -6.67%.

As to `COc1ccccc1N(CC(=O)N/N=C(\C)c1ccccc1O)S(=O)(=O)c1ccc(C)cc1`, the “activity, negative = inhibition” value was 2.65%.

As to `COc1cc(Cl)ccc1OCc1cc(C(=O)N2CC[C@@H]3CCCC[C@H]3C2)no1`, the “activity, negative = inhibition” value was 10.8%.

`COc1ccc2c(c1)C(=C(C#N)C#N)C(=O)N2CCc1ccccc1`: the Potency was 2.51 µM (active).

Regarding `O=C(Nc1cccnc1Cl)c1cc(-c2ccccc2O)on1`, the “activity, negative = inhibition” value is 3.89%.

With `CC(C)(C)c1ccc(C(=O)N2CCN(CCNC(=O)C(=O)Nc3ccc(F)cc3)CC2)cc1`, the “activity, negative = inhibition” value was -8.9%.

Consider `C=CCn1c(SCc2ccccc2)nc2c1c(=O)[nH]c(=O)n2C`, for which the “activity, negative = inhibition” value was 6.61%.

On to `O=C(C[n+]1cc(Br)cc2ccccc21)c1ccc(F)cc1`, for which the “activity, negative = inhibition” value was 2.91%.

In the case of `Cc1cc(C)nc(N/N=C/c2c(C)oc3ccccc23)n1`, the “activity, negative = inhibition” value is -26.2%.

For `CCN(CC)c1ccc2oc(=O)c(C)nc2c1`, the Potency is 2.51 µM (active).

Regarding `CCN(CC)c1ccc(/C=N/Nc2nc(C)cc(C)n2)c(O)c1`, the “activity, negative = inhibition” value was -25.3%.

As for `COc1ccccc1C(C)NC(=O)Cc1ccsc1` (stereo unspecified), the “activity, negative = inhibition” value is -2.45%.

Take `CCOc1ccccc1/C=N/NC(=O)CNC(=O)COc1ccccc1`: the Potency was 17.7 µM (active).

`Cc1cccc([C@@H]2[C@@H]3C(=O)N(Cc4ccccc4)C(=O)[C@@H]3[C@]3(C)C(=O)N(c4ccc(Br)cc4)C(=O)N23)c1`: the “activity, negative = inhibition” value is 16.2%.

As to `O=C(c1cc(COc2ccc(F)cc2F)on1)N1CCOCC1`, the “activity, negative = inhibition” value was -1.6%.

For `COc1ccc(Nc2ncnc3ccc(Br)cc23)c(OC)c1`, the “activity, negative = inhibition” value was 11.8%.

As for `O=C(CSc1cccc[n+]1[O-])c1ccc(Cl)cc1`, the “activity, negative = inhibition” value is -5.54%.

With `CCOC(=O)c1cnc2[nH]c3ccccc3n2c1=O`, the “activity, negative = inhibition” value was 2.05%.

Regarding `CC(=O)N1CCC(C(=O)OCc2ccc(Cl)cc2)(c2ccccc2)CC1`, the “activity, negative = inhibition” value is -0.423%.
